Assay results published in the supplement of paper PMC7366291.
Structures can show the parent of a compound that is named as a salt. ± gives the standard deviation or the standard deviation of the averaged measurements.

Experiments:
Details in all cases: 25 µM; exposure: 24-48 hpf
[1] = system: Danio rerio Tg(wt1b:EGFP) embryo, pronephros; experiment: glomerular separation, fold change vs DMSO control; higher = glomeruli further apart (abnormal)
Method in brief: (§1)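 Dechorionated Tg(wt1b:EGFP) zebrafish embryos were exposed to 25 μM compound in 0.5% DMSO, HEPES-buffered E3 with 0.003% PTU, from 24 to 48 hpf at 28.5°C. Pronephroi were imaged dorsally in agarose-filled 96-well plates (470 nm, 10 z-slices). On maximum projections, 16 reference points were set manually in Fiji and a macro computed distances and angles. Values more than 2 SD from the feature mean were excluded. Each feature is a fold change relative to the mean of same-day DMSO controls.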

[2] = system: Danio rerio Tg(wt1b:EGFP) embryo, pronephros; experiment: glomerular width (mean of left and right), fold change vs DMSO control; higher = wider glomerulus
Method in brief: as §1

[3] = system: Danio rerio Tg(wt1b:EGFP) embryo, pronephros; experiment: fraction of imaged embryos annotated as normal kidney; higher = less nephrotoxic; extreme values may be limits of the assay
Method in brief: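 The read-out is the proportion of embryos in each treatment manually annotated as normal-kidney. Exposure ran from 24 to 48 hpf at 28.5°C in 12-well plates, using dechorionated Tg(wt1b:EGFP) zebrafish embryos in 5 mM HEPES-buffered E3 with 0.003% PTU, 0.5% DMSO and 25 μM compound. For imaging, larvae were anaesthetised with tricaine, positioned dorsally in agarose-filled 96-well plates and captured by widefield fluorescence (470 nm, 10 z-slices), with scoring done on maximum projections.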

[4] = system: Danio rerio Tg(wt1b:EGFP) embryo, pronephros; experiment: pronephric angle neck segment to proximal convoluted tubule (mean of left and right), fold change vs DMSO control; higher = larger pronephric angle
Method in brief: as §1

Row | Compound | glomerular separation [1] | glomerular width [2] | fraction of imaged embryos annotated as normal kidney [3] | pronephric angle neck segment [4]
1 | CCC(=O)O[C@H]1CC[C@H]2[C@@H]3CCC4=CC(=O)CC[C@]4(C)[C@H]3CC[C@]12C [Testosterone propionate] | 1.12 ± 0.46 | 1.03 ± 0.035 | 0.75 | 0.9686 ± 0.0074
2 | COc1ccc(C(CN(C)C)C2(O)CCCCC2)cc1 (stereo not drawn) [Venlafaxine] | 0.684 ± 0.13 | 1.023 ± 0.0059 | 0.917 | 0.925 ± 0.013
3 | CC(=O)O[C@H]1C[C@@H]2CC[C@@H]3[C@H](CC[C@@]4(C)[C@H]3C[C@H]([N+]3(C)CCCCC3)[C@@H]4OC(C)=O)[C@@]2(C)C[C@@H]1[N+]1(C)CCCCC1 [Pancuronium bromide] | 1.23 ± 0.41 | 0.928 ± 0.13 | 1 | 0.955 ± 0.047
4 | C[N+]1(C)CCOC(O)(c2ccc(-c3ccc(C4(O)C[N+](C)(C)CCO4)cc3)cc2)C1 (stereo not drawn) [Hemicholinium bromide] | 0.878 ± 0.14 | 0.95 ± 0.00098 | 0.917 | 1 ± 0.1
5 | CCC1(C)CC(=O)NC(=O)C1 [Bemegride] | 0.891 ± 0.28 | 0.997 ± 0.013 | 0.75 | 0.968 ± 0.027
6 | O=P1(N(CCCl)CCCl)NCCCO1 (stereo not drawn) [Cyclophosphamide] | 0.894 ± 0.2 | 0.913 ± 0.0021 | 0.75 | 1.09 ± 0.028
7 | CN1[C@@H]2CC[C@H]1C[C@@H](OC(=O)[C@H](CO)c1ccccc1)C2 [Hyoscyamine (L)] | 0.956 ± 0.51 | 1.06 ± 0.03 | 0.75 | 0.999 ± 0.012
8 | CCCC(C)(COC(N)=O)COC(=O)NC(C)C (stereo not drawn) [Carisoprodol] | 0.877 ± 0.24 | 1.14 ± 0.026 | 1 | 0.938 ± 0.022
9 | CC(C)[N+](C)(CCC(C(N)=O)(c1ccccc1)c1ccccc1)C(C)C [Isopropamide iodide] | 0.996 ± 0.45 | 1.0283 ± 0.001 | 0.818 | 0.983 ± 0.025
10 | CC1OC(OC2/C=C/C=C/C=C/C=C/CC/C=C/C=C/[C@H](C)[C@@H](O)[C@@H](C)[C@H](C)OC(=O)CC(O)CC(O)CC(O)CCC(O)C(O)C[C@]3(O)CC(O)C(C(=O)O)C(C2)O3)C(O)C(N)C1O (stereo partly drawn) [Nystatine] | 0.778 ± 0.16 | 0.994 ± 0.05 | 1 | 1.05 ± 0.053
11 | C[C@]12CCC(=O)C=C1CC[C@@H]1[C@@H]2C(=O)C[C@]2(C)C(=O)CC[C@@H]12 [Adrenosterone] | 0.651 ± 0.16 | 1.005 ± 0.0024 | 1 | 0.958 ± 0.021
12 | CC(=O)[C@H]1CC[C@H]2[C@@H]3CC[C@H]4C[C@H](O)CC[C@]4(C)[C@H]3C(=O)C[C@]12C [Alfaxalone] | 0.896 ± 0.36 | 0.957 ± 0.0043 | 0.583 | 1.02 ± 0.027
13 | O=[N+]([O-])O[C@@H]1CO[C@H]2[C@@H]1OC[C@@H]2O [Isosorbide mononitrate] | 0.951 ± 0.48 | 1.04 ± 0.019 | 0.833 | 0.986 ± 0.021
14 | CCN(C)C(=O)Oc1cccc([C@H](C)N(C)C)c1 [Rivastigmine] | 1.1 ± 0.33 | 0.8935 ± 0.007 | 0.917 | 0.9906 ± 0.0047
15 | CC(=O)OCC(=O)[C@H]1CC[C@H]2[C@@H]3CC[C@H]4C[C@H](O)CC[C@]4(C)[C@H]3C(=O)C[C@]12C [Alfadolone acetate] | 1.22 ± 0.64 | 0.942 ± 0.057 | 0.75 | 1 ± 0.018
16 | COc1ccc(C(=O)N2CCCC2=O)cc1 [Aniracetam] | 0.837 ± 0.17 | 1.06 ± 0.052 | 0.75 | 1.02 ± 0.019
17 | CCC(=O)O[C@@](Cc1ccccc1)(c1ccccc1)[C@@H](C)CN(C)C [Levopropoxyphene napsylate] | 1.29 ± 0.53 | 1.05 ± 0.037 | 0.909 | 0.996 ± 0.044
18 | CN(C)C(=O)Oc1cccc([N+](C)(C)C)c1 [Neostigmine bromide] | 0.984 ± 0.28 | 0.859 ± 0.034 | 0.667 | 1.09 ± 0.053
19 | CN1C[C@H](C(=O)N[C@]2(C)O[C@@]3(O)[C@@H]4CCCN4C(=O)[C@H](Cc4ccccc4)N3C2=O)C[C@@H]2c3cccc4[nH]cc(c34)C[C@H]21 [Dihydroergotamine tartrate] | 1.15 ± 0.56 | 1.0661 ± 0.00016 | 0.833 | 0.948 ± 0.015
20 | O=P1(NCCCl)OCCCN1CCCl (stereo not drawn) [Ifosfamide] | 1.05 ± 0.39 | 0.999 ± 0.045 | 0.833 | 1.06 ± 0.023
21 | O=c1[nH]c2ccccc2n1C1CCN(CCCC(c2ccc(F)cc2)c2ccc(F)cc2)CC1 [Pimozide] | 4.46 ± 1.6 | 0.673 ± 0.02 | 0 | 0.976 ± 0.099
22 | CCOC(=O)c1cncn1[C@H](C)c1ccccc1 [Etomidate] | 0.978 ± 0.27 | 0.949 ± 0.067 | 0.833 | 1.03 ± 0.011
23 | C[C@@H]1O[C@@H](O[C@@H]2C=C3CC[C@@H]4[C@H](CC[C@]5(C)[C@@H](c6ccc(=O)oc6)CC[C@]45O)[C@@]3(C)CC2)[C@H](O)[C@H](O)[C@H]1O [Proscillaridin A] | 3.66 ± 1.1 | 0.716 ± 0.029 | 0 | 1.2604 ± 0.00066
24 | CC(=O)O[C@H]1CC[C@@]2(C)C(=CC[C@@H]3[C@@H]2CC[C@]2(C)C(=O)CC[C@@H]32)C1 [Dehydroisoandosterone 3-acetate] | 1.13 ± 0.35 | 0.896 ± 0.056 | 0.917 | 1.02 ± 0.043
25 | CCC1(CC)C(=O)C=CNC1=O [Pyrithyldione] | 0.785 ± 0.31 | 1.034 ± 0.0093 | 0.727 | 0.9934 ± 0.0041
26 | C#CCN(C)[C@H](C)Cc1ccccc1 [Selegiline hydrochloride] | 0.996 ± 0.51 | 0.969 ± 0.055 | 0.75 | 0.98 ± 0.017
27 | C=CCN1CC[C@]23c4c5ccc(O)c4O[C@H]2C(=O)CC[C@@]3(O)[C@H]1C5 [Naloxone hydrochloride] | 0.981 ± 0.33 | 1.01 ± 0.055 | 0.833 | 1.05 ± 0.017
